# Publication PMC8384837, “Expanding the binding specificity for RNA recognition by a PUF domain”
# Positions count from the first letter of the chain named.
# What was measured:
# Assay in all cases: yeast three-hybrid, YBZ-1, SC-Leu-His + 0.5 mM 3-AT, 4 days
# Settings in all cases: tags: N-Gal4 AD-HA kept; label: inside an RPR1-promoter hybrid RNA with tandem MS2 sites; ssRNA
# PUM1 PUF domain R4-LFW = PUM1 PUF domain R4-LFW (Homo sapiens, UniProt Q14671 828-1176, N971L;H972F;Q975W)
# Procedure, shortened: (§1)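 Repeat regions from input (SC-Leu) and selection (SC-Leu-His + 0.5 mM 3-AT) plates were PCR-amplified and Illumina-sequenced after four days of growth. The cells were strain YBZ-1 with a LexA–MS2 coat fusion and a HIS3 reporter, co-expressing Pumilio-1 PUF domain libraries and matching RNA elements from a centromeric plasmid. The interaction score is the log change in variant frequency from input to selection, taken in log2 with a pseudocount of 1 for absent variants.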
# PUM1 PUF domain R4-PWG = PUM1 PUF domain R4-PWG (Homo sapiens, UniProt Q14671 828-1176, N971P;H972W;Q975G)
# Procedure, shortened: as §1
# PUM1 PUF domain R7-RRV = PUM1 PUF domain R7-RRV (Homo sapiens, UniProt Q14671 828-1176, S1079R;N1080R;E1083V)
# Procedure, shortened: as §1
# PUM1 PUF domain R7-DHV = PUM1 PUF domain R7-DHV (Homo sapiens, UniProt Q14671 828-1176, S1079D;N1080H;E1083V)
# Procedure, shortened: as §1
# PUM1 PUF domain R4-LGL = PUM1 PUF domain R4-LGL (Homo sapiens, UniProt Q14671 828-1176, N971L;H972G;Q975L)
# Procedure, shortened: as §1
# PUM1 PUF domain R6-FYQ = target: T1, PUM1 PUF domain R6-FYQ (Homo sapiens, UniProt Q14671 828-1176, N1043F)
# T1 sequence: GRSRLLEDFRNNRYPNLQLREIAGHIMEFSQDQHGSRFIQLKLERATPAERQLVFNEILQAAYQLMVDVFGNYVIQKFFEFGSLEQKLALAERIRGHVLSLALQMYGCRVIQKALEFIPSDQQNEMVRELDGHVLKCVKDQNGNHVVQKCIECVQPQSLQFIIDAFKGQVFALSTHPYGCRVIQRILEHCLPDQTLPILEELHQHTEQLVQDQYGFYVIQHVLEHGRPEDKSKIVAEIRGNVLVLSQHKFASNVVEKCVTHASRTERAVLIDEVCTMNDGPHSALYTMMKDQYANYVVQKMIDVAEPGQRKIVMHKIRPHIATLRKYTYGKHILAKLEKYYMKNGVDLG
# Procedure, shortened: as §1
# PUM1 PUF domain R3-CRV = PUM1 PUF domain R3-CRV (Homo sapiens, UniProt Q14671 828-1176, Q939V)
# Procedure, shortened: as §1
# PUM1 PUF domain R6-LWG = target: T2, PUM1 PUF domain R6-LWG (Homo sapiens, UniProt Q14671 828-1176, N1043L;Y1044W;Q1047G)
# T2 sequence: T1 sequence with F216L, Y217W, Q220G
# Procedure, shortened: as §1
# PUM1 PUF domain R6-QYS = target: T3, PUM1 PUF domain R6-QYS (Homo sapiens, UniProt Q14671 828-1176, N1043Q;Q1047S)
# T3 sequence: T1 sequence with F216Q, Q220S
# Procedure, shortened: as §1
# PUM1 PUF domain R4-SLS = PUM1 PUF domain R4-SLS (Homo sapiens, UniProt Q14671 828-1176, N971S;H972L;Q975S)
# Procedure, shortened: as §1
# PUM1 PUF domain R5-MRV = PUM1 PUF domain R5-MRV (Homo sapiens, UniProt Q14671 828-1176, C1007M;Q1011V)
# Procedure, shortened: as §1
# PUM1 PUF domain R5-RAD = PUM1 PUF domain R5-RAD (Homo sapiens, UniProt Q14671 828-1176, C1007R;R1008A;Q1011D)
# Procedure, shortened: as §1
# PUM1 PUF domain R5-LYD = PUM1 PUF domain R5-LYD (Homo sapiens, UniProt Q14671 828-1176, C1007L;R1008Y;Q1011D)
# Procedure, shortened: as §1
# PUM1 PUF domain R5-NAV = PUM1 PUF domain R5-NAV (Homo sapiens, UniProt Q14671 828-1176, C1007N;R1008A;Q1011V)
# Procedure, shortened: as §1
# PUM1 PUF domain R5-QCL = PUM1 PUF domain R5-QCL (Homo sapiens, UniProt Q14671 828-1176, C1007Q;R1008C;Q1011L)
# Procedure, shortened: as §1
# PUM1 PUF domain R5-EGE = PUM1 PUF domain R5-EGE (Homo sapiens, UniProt Q14671 828-1176, C1007E;R1008G;Q1011E)
# Procedure, shortened: as §1
# PUM1 PUF domain R3-RVQ = PUM1 PUF domain R3-RVQ (Homo sapiens, UniProt Q14671 828-1176, C935R;R936V)
# Procedure, shortened: as §1
# PUM1 PUF domain R3-GHF = PUM1 PUF domain R3-GHF (Homo sapiens, UniProt Q14671 828-1176, C935G;R936H;Q939F)
# Procedure, shortened: as §1
# PUM1 PUF domain R7-IFV = PUM1 PUF domain R7-IFV (Homo sapiens, UniProt Q14671 828-1176, S1079I;N1080F;E1083V)
# Procedure, shortened: as §1
# PUM1 PUF domain R3-FSR = PUM1 PUF domain R3-FSR (Homo sapiens, UniProt Q14671 828-1176, C935F;R936S;Q939R)
# Procedure, shortened: as §1
sequence,measurement,setting,value
GGCUAGAACUAGUGGAUCCCCCGGCGCCCGGCGGCUCGAGCCCGGGUAAGUGUAUAUAGUCUGCAUGCCGCCGGGCGCCAUGCCUGCAGGUCGACUCUAGAAAACAUG,binding signal,PUM1 PUF domain R4-LFW,3.89 log2 enrichment (interaction score)
same,binding signal,PUM1 PUF domain R4-PWG,6.71 log2 enrichment (interaction score)
GGCUAGAACUAGUGGAUCCCCCGGCGCCCGGCGGCUCGAGCCCGGGUAAGUCUAAAUAGUCUGCAUGCCGCCGGGCGCCAUGCCUGCAGGUCGACUCUAGAAAACAUG,binding signal,PUM1 PUF domain R7-RRV,4.92 log2 enrichment (interaction score)
GGCUAGAACUAGUGGAUCCCCCGGCGCCCGGCGGCUCGAGCCCGGGUAAGUUUAAAUAGUCUGCAUGCCGCCGGGCGCCAUGCCUGCAGGUCGACUCUAGAAAACAUG,binding signal,PUM1 PUF domain R7-RRV,4.01 log2 enrichment (interaction score)
same,binding signal,PUM1 PUF domain R7-DHV,5.24 log2 enrichment (interaction score)
GGCUAGAACUAGUGGAUCCCCCGGCGCCCGGCGGCUCGAGCCCGGGUAAGUGUAAAUAGUCUGCAUGCCGCCGGGCGCCAUGCCUGCAGGUCGACUCUAGAAAACAUG,binding signal,PUM1 PUF domain R4-LGL,3.33 log2 enrichment (interaction score)
same,binding signal,PUM1 PUF domain R6-FYQ,4.7 log2 enrichment (interaction score)
same,binding signal,PUM1 PUF domain R3-CRV,2.9 log2 enrichment (interaction score)
same,binding signal,PUM1 PUF domain R6-LWG,6.16 log2 enrichment (interaction score)
same,binding signal,PUM1 PUF domain R6-QYS,3.68 log2 enrichment (interaction score)
same,binding signal,PUM1 PUF domain R4-SLS,2.39 log2 enrichment (interaction score)
same,binding signal,PUM1 PUF domain R5-MRV,1.85 log2 enrichment (interaction score)
same,binding signal,PUM1 PUF domain R4-PWG,5.84 log2 enrichment (interaction score)
GGCUAGAACUAGUGGAUCCCCCGGCGCCCGGCGGCUCGAGCCCGGGUAAGUGUUAAUAGUCUGCAUGCCGCCGGGCGCCAUGCCUGCAGGUCGACUCUAGAAAACAUG,binding signal,PUM1 PUF domain R5-RAD,1.31 log2 enrichment (interaction score)
same,binding signal,PUM1 PUF domain R5-LYD,3.06 log2 enrichment (interaction score)
same,binding signal,PUM1 PUF domain R5-NAV,2.55 log2 enrichment (interaction score)
same,binding signal,PUM1 PUF domain R5-MRV,2.34 log2 enrichment (interaction score)
GGCUAGAACUAGUGGAUCCCCCGGCGCCCGGCGGCUCGAGCCCGGGUAAGUGUCAAUAGUCUGCAUGCCGCCGGGCGCCAUGCCUGCAGGUCGACUCUAGAAAACAUG,binding signal,PUM1 PUF domain R5-RAD,2.61 log2 enrichment (interaction score)
GGCUAGAACUAGUGGAUCCCCCGGCGCCCGGCGGCUCGAGCCCGGGUAAGUGUGAAUAGUCUGCAUGCCGCCGGGCGCCAUGCCUGCAGGUCGACUCUAGAAAACAUG,binding signal,PUM1 PUF domain R5-QCL,2.87 log2 enrichment (interaction score)
same,binding signal,PUM1 PUF domain R5-NAV,1.26 log2 enrichment (interaction score)
same,binding signal,PUM1 PUF domain R5-EGE,2.78 log2 enrichment (interaction score)
same,binding signal,PUM1 PUF domain R5-MRV,2.45 log2 enrichment (interaction score)
GGCUAGAACUAGUGGAUCCCCCGGCGCCCGGCGGCUCGAGCCCGGGUAAGUGUAAUUAGUCUGCAUGCCGCCGGGCGCCAUGCCUGCAGGUCGACUCUAGAAAACAUG,binding signal,PUM1 PUF domain R3-CRV,1.05 log2 enrichment (interaction score)
same,binding signal,PUM1 PUF domain R3-RVQ,2.03 log2 enrichment (interaction score)
same,binding signal,PUM1 PUF domain R3-GHF,2.21 log2 enrichment (interaction score)
GGCUAGAACUAGUGGAUCCCCCGGCGCCCGGCGGCUCGAGCCCGGGUAAGUAUAAAUAGUCUGCAUGCCGCCGGGCGCCAUGCCUGCAGGUCGACUCUAGAAAACAUG,binding signal,PUM1 PUF domain R7-IFV,2.59 log2 enrichment (interaction score)
GGCUAGAACUAGUGGAUCCCCCGGCGCCCGGCGGCUCGAGCCCGGGUAAGUGUACAUAGUCUGCAUGCCGCCGGGCGCCAUGCCUGCAGGUCGACUCUAGAAAACAUG,binding signal,PUM1 PUF domain R4-PWG,5.43 log2 enrichment (interaction score)
GGCUAGAACUAGUGGAUCCCCCGGCGCCCGGCGGCUCGAGCCCGGGUAAGUGUAAGUAGUCUGCAUGCCGCCGGGCGCCAUGCCUGCAGGUCGACUCUAGAAAACAUG,binding signal,PUM1 PUF domain R3-FSR,3.48 log2 enrichment (interaction score)
same,binding signal,PUM1 PUF domain R3-CRV,1.31 log2 enrichment (interaction score)
